Measurements as given in PubChem BioAssay (EPA / NIEHS).
“And” between values parts separate entries of the source, which are not always exact repeats. Identical values can stand only once. Records with an inconclusive call do not appear. The source made the active and inactive calls. Rule for the calls, unless noted: active = hit-call score of the fitted dose curve at least 0.9, where 1 is the maximum; inconclusive = response in the unintended direction; inactive = score below 0.9.

Experiments:
[1] = CCTE_Mundy_HCI_iCellGluta_NOG_NeuriteLength: CCTE's Neurite Outgrowth Assay in iCellGluta cells for Neurite Length, Mundy Lab (AID 2284318)
Outline: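 Automated high-content imaging of betaIII-tubulin (Alexa Fluor-488) and Hoechst-stained cells gave neurite length, normalized to the DMSO baseline.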

[2] = IUF_NPC1_cytotoxicity_72hr: Cytotoxicity Assessment at 72 hours in the Leibniz Research Institute for Environmental Medicine (IUF) Neural Progenitor Cell Proliferation Assay (NPC1) (AID 2284332);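 note: rising LDH signal means more cytotoxicity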
Outline: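 hNPC spheres (fetal brain, gestational week 16-19) grown under proliferative EGF/FGF conditions, pH 7.2-7.6, were treated continuously for 72 h. Cytotoxicity came from LDH-coupled resazurin fluorescence in each well's supernatant.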

[3] = CCTE_Mundy_HCI_iCellGluta_NOG_NeuriteCount: CCTE's Neurite Outgrowth Assay in iCellGluta cells for Neurite Count, Mundy Lab (AID 2284342);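 note: chemical exposure about 48 hours starting 2 hours after plating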
TTR (gene 7276) = assay: CCTE_GLTED_hTTR_0.5uM: CCTE's human Transthyretin (hTTR) Inhibition Assay, with 0.5uM TTR, Great Lakes Toxicology and Ecology Division (GLTED) Lab (AID 2284320; active = hit-call score of the fitted dose curve at least 0.9, where 1 is the maximum; inactive = score below 0.9)
Outline: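 Cell-free displacement assay in which human TTR at 0.5 uM was incubated with test chemical for 2 h. Displacement of the ANSA probe was read by fluorescence at 380 nm excitation/475 nm emission. Loss of signal was fitted in the positive direction versus DMSO.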

[4] = Tanguay_ZF_120hpf_MO24: Oregon State University Tanguay Lab 24 Hour Post-fertilization zebrafish Assay for Mortality (AID 2284389; active = hit-call score of the fitted dose curve at least 0.9, where 1 is the maximum; inactive = score below 0.9)
Outline: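 Dechorionated wild-type zebrafish embryos, 1 per well, statically exposed from 6 hpf at 28C, 0.64% DMSO final. Mortality scored as binary present/absent at 24 hpf by brightfield microscopy, relative to DMSO.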

[5] = Tanguay_ZF_120hpf_DP24: Oregon State University Tanguay Lab 24 Hour Post-fertilization zebrafish Assay for Delayed Development (AID 2284390; active = hit-call score of the fitted dose curve at least 0.9, where 1 is the maximum; inactive = score below 0.9)
Outline: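 Dechorionated 5D wild-type zebrafish embryos exposed statically from 6 hpf, one per well, 0.64% DMSO final, 28 C, sealed and dark. Developmental progression scored at 24 hpf by brightfield as binary present/absent; dead embryos excluded.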

[6] = Tanguay_ZF_120hpf_CRAN: Oregon State University Tanguay Lab 120 Hour Post-fertilization zebrafish Assay for Craniofacial Malformation (AID 2284397; active = hit-call score of the fitted dose curve at least 0.9, where 1 is the maximum; inactive = score below 0.9)
Outline: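 Dechorionated Tropical 5D wild-type zebrafish embryos, one per well, were statically exposed from 6 to 120 hpf at 28C in 0.64% DMSO, with 5uM trimethyltin chloride as positive control. Craniofacial malformation was scored present/absent by brightfield microscopy, relative to DMSO.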

[7] = CCTE_Deisenroth_H295R-HTRF_384WELL_ESTRADIOL: CCTE's H295R-HTRF Assay Evaluation of Estradiol Concentration, Deisenroth Lab (AID 2284361; active = hit-call score of the fitted dose curve at least 0.9, where 1 is the maximum; inactive = score below 0.9); conditions: actives raise or lower the signal
Outline: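 H295R cells exposed 48 h to chemicals at 0.001 - 100 uM final (nine points, triplicate); estradiol in conditioned medium measured by HTRF immunoassay, fitted bidirectionally versus DMSO. Viability by CellTiter-Glo on same plates.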

[8] = CCTE_Deisenroth_H295R-HTRF_384WELL_TESTOSTERONE: CCTE's H295R-HTRF Assay Evaluation of Testosterone Concentration, Deisenroth Lab (AID 2284373; active = hit-call score of the fitted dose curve at least 0.9, where 1 is the maximum; inactive = score below 0.9); conditions: actives raise or lower the signal
Outline: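 Secreted testosterone was quantified by HTRF immunoassay of medium from human adrenocortical H295R cells after 48 h chemical exposure at 0.001–100 uM final. Gain or loss was fitted against DMSO. ATP-based viability was read on matched wells, five experimental replicates.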

[9] = CCTE_Deisenroth_H295R-HTRF_384WELL_CTOX: Cytotoxicity Assessment in CCTE's H295R-HTRF Assay, Deisenroth Lab (AID 2284380)
Outline: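 H295R adrenocortical carcinoma cells plated 24 h, then exposed 48 h to nine-point series 0.001–100 uM final, triplicate, n=5. ATP measured by CellTiter-Glo 2.0 luminescence on same plates after medium collection; loss versus DMSO.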

SERPINA7 (gene 6906) = assay: CCTE_GLTED_hTBG: CCTE's human Thyroxine-binding Globulin (TBG) Inhibition Assay, Great Lakes Toxicology and Ecology Division (GLTED) Lab (AID 2284343);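 note: active chemicals lower fluorescence versus DMSO baseline by displacing probe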
Outline: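 Measures how far test chemicals displace ANSA bound to purified human TBG. The read-out is fluorescence at 380 nm excitation and 475 nm emission, taken after 2 h of incubation.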

[10] = CCTE_Deisenroth_5AR_NBTE_donor: CCTE's 5alpha-reductase NanoBRET Target Engagement Assay […], Deisenroth Lab (AID 2284319; active = hit-call score of the fitted dose curve at least 0.9, where 1 is the maximum; inactive = score below 0.9); conditions: actives raise or lower the signal
Outline: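 Donor NanoLuc luminescence at 460-20 nm is the read-out, serving artifact detection. Transiently expressed SRD5A2-NanoLuc in HEK293T; 5 h total chemical exposure, testosterone tracer added for the final 2 h; fitting bidirectional relative to DMSO baseline.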

[11] = CCTE_Deisenroth_5AR_NBTE_acceptor: CCTE's 5alpha-reductase NanoBRET Target Engagement Assay - Autofluorescence Screen, Deisenroth Lab (AID 2284321; active = hit-call score of the fitted dose curve at least 0.9, where 1 is the maximum; inactive = score below 0.9;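 note: compound fluorescence in the acceptor channel under 460 nm excitation flags autofluorescence artifacts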); conditions: actives raise or lower the signal
Outline: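 Autofluorescence check: ToxCast chemicals, nominal 100 uM, excitation 460 nm, n=3 runs. Acceptor fluorescence endpoint, bidirectional fit relative to DMSO. Parent assay in HEK293T, 5 h post-dose.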

SRD5A2 (gene 6716) = assay: CCTE_Deisenroth_5AR_NBTE_ratio: CCTE's 5alpha-reductase NanoBRET Target Engagement Assay - Ratio, Deisenroth Lab (AID 2284322; active = hit-call score of the fitted dose curve at least 0.9, where 1 is the maximum; inactive = score below 0.9); conditions: actives raise or lower the signal
Outline: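 Reverse-transfect HEK293T with pNLF1-C-SRD5A2, express 20 h. Pre-incubate cells with chemical 3 h (8-point series, 10 nM - 29.9 uM, duplicate). Add testosterone tracer, 2 h more. Add substrate/inhibitor, read donor and acceptor emission.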

IYD (gene 389434) = assay: CCTE_GLTED_hIYD: CCTE's human Iodotyrosine Deiodinase (xIYD) Inhibition Assay, Great Lakes Toxicology and Ecology Division (GLTED) Lab (AID 2284317);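 note: cell-free human IYD enzyme made in baculovirus insect cells; iodide freed from monoiodotyrosine measured by cerium arsenite color change at 420 nm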
Outline: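 First, recombinant human IYD (baculovirus-insect cells), MIT and chemical incubated 3 h. Next, iodide isolated on Dowex. Finally, Sandell-Kolthoff rate read at 420 nm, with platewise normalization to MNT and solvent controls.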

[12] = VALA_TUBHUV_Antagonist_TubuleLength: VALA Sciences human Umbilical Vein Endothelial Tubule Formation (TUBHUV) Antagonism Assay (AID 2284325)
Outline: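 HUVEC–HDF co-culture (1:3) pre-grown 3 days with 10 ng/ml VEGF, then 3 days with compound plus VEGF. Fixed, nuclear and CD31 stained; total tubule length by imaging versus 0.1% DMSO; suramin 100 uM positive control.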

[13] = VALA_TUBIPS_Antagonist_CellCount: Viability Assessment in the VALA Sciences human iPS-derived Endothelial Tubule Formation (TUBIPS) Antagonism Assay (AID 2284335)
[14] = VALA_TUBIPS_Agonist_CellCount: Viability Assessment in the VALA Sciences human iPS-derived Endothelial Tubule Formation (TUBIPS) Agonism Assay (AID 2284338)

## COP(=S)(OC)Oc1ccc([N+](=O)[O-])cc1
[1]
  AC50: 21.6 µM (active)
[2]
  outcome: inactive
[3]
  AC50: 23.4 µM (active)

## CCC(C)(C)C(=O)OC1=C(c2ccc(Cl)cc2Cl)C(=O)OC12CCCCC2
[1]
  AC50: 21.9 µM (active)
[2]
  outcome: inactive
[3]
  outcome: inactive

## O=C(O)COc1ccc(Cl)cc1Cl
[1]
  outcome: inactive
[2]
  outcome: inactive
[3]
  outcome: inactive

## COP(=O)(OC)OC=C(Cl)Cl
[1]
  AC50: 12.9 µM (active)
[2]
  outcome: inactive
[3]
  AC50: 49 µM (active)

## O=C(O)C(F)(F)C(F)(F)C(F)(F)C(F)(F)C(F)(F)C(F)(F)C(F)(F)F
[1]
  outcome: inactive
TTR (gene 7276)
  AC50: 450 nM (active) [middle of 4 runs]
[2]
  outcome: inactive
[3]
  outcome: inactive
[4]
  outcome: inactive
[5]
  outcome: inactive
[6]
  outcome: inactive

## CC(C)(C)C(O)C(Oc1ccc(Cl)cc1)n1cncn1 (stereo not drawn)
[7]
  outcome: inactive
[8]
  outcome: inactive
[9]
  outcome: inactive

## O=C(O)CCCOc1ccc(Cl)cc1Cl
SERPINA7 (gene 6906)
  AC50: 20.7 µM (active)

## O=[N+]([O-])/N=C1\NCCN1Cc1ccc(Cl)nc1
[1]
  AC50: 15 µM (active)
[10]
  outcome: inactive
[11]
  outcome: inactive
SRD5A2 (gene 6716)
  outcome: inactive
[2]
  outcome: inactive
[3]
  outcome: inactive

## Oc1cc(Cl)ccc1Oc1ccc(Cl)cc1Cl
IYD (gene 389434)
  AC50: 37.2 µM (active) and 55.2 µM (active) and 24.3 µM (active)
[12]
  outcome: inactive
[13]
  AC50: 0.00562 µM (active)
[14]
  AC50: 7.53 µM (active)
SERPINA7 (gene 6906)
  AC50: 0.154 µM (active)

## Clc1ccccc1-c1nnc(-c2ccccc2Cl)nn1
SERPINA7 (gene 6906)
  AC50: 0.23 µM (active)

## CC[C@H](C)[C@H]1O[C@]2(C=C[C@@H]1C)C[C@@H]1C[C@@H](C/C=C(\C)[C@@H](O[C@H]3C[C@H](OC)[C@@H](O[C@H]4C[C@H](OC)[C@@H](O)[C@H](C)O4)[C@H](C)O3)[C@@H](C)/C=C/C=C3\CO[C@@H]4[C@H](O)C(C)=C[C@@H](C(=O)O1)[C@]34O)O2 (tested in a mixture with another compound)
[1]
  AC50: 3.44 µM (active)
[2]
  outcome: inactive
[3]
  AC50: 3.36 µM (active)
